Our source for the growth inhibition values is PubChem BioAssay (NCI).

About 79,000 compounds went through this panel and 15% of them were active in at least one assay; those are over-represented in the sample as a whole. A number with no mark means an inactive call. Rule as the data show it: active = growth inhibition above about 70%; inactive = the rest.

A short description of the assay: NCI Yeast Anticancer Drug Screen. Data for the mlh1 rad18 strain (AID 175). Particulars: S. cerevisiae mlh1 rad18 strain growth inhibition; at 50.0 µM; stronger effect = higher value. The method in brief: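 Test agents were incubated with a yeast strain of defined genotype (DNA damage repair defect). Inhibition of growth was derived by comparison with vehicle-exposed cultures.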
Consider `CC1c2c(cc(=O)n(C)c2O)C(=O)N1Cc1ccccc1` (stereo not given), for which the growth inhibition is -9.4%.
`Cc1cc(C)[n+]([O-])c(C)c1`: the growth inhibition is -2.85%.
The value for `Cc1cc2c(=O)cc(-c3ccc(C(F)(F)F)cc3)oc2c(C(=O)O)c1C` was 12.8%.
As to `CCOC(=O)C1(C(=O)OCC)C2C=CC(C2)C1C(=O)OC` (stereo not given), the growth inhibition is 8.3%.
`CC(NC(=O)C(C)(C)C)c1ccc2c(c1)OCCO2` (stereo not given): the growth inhibition was 2.85%.
In the case of `CCOC(=O)/C(N=Nc1ccc(O)cc1)=C(\C)O` it was -0.65%.
In the case of `CCOC(=O)CCC(NC(=O)c1ccc(OCc2ccc3nc(OC)c(OC)nc3c2)cc1)C(=O)OCC` (stereo not given) it was 13.2%; in that of `Cc1cc(C)c(CSc2cc(N)nc(N)c2N)c(C)c1`, 48.2%; in that of `[O-][n+]1c2ccc(Cl)cc2nc2ccc(Cl)cc21`, -4.6%.
In the case of `CCC(/C=N\NC(=O)CCCC(=O)N/N=C/C(CC)CC)CC` it was -0.35%; in that of `O=C(Nc1ccccn1)OCCCl`, 7.1%; in that of `Nc1nc(Cc2ccccc2)cs1`, 12.6%.
Take `O=C(O)C(O)c1c[nH]c2ccccc12` (stereo not given): the growth inhibition is -29.3%.
As for `CC(=O)Oc1c(C)c2c(O)c3c1C1=C(OCOC1=C(C)C3=O)/C(C)=C\C(C)(O)C(O)C(C)C(O)C1C(=O)OC(C(C)C1O)C(C)(O)/C=C/C=C(C)C(=O)N2` (stereo not given), the growth inhibition is 5.5%.
For the compound `COc1ccc(CC2OCCC3c4ccccc4NC23)cc1OC` (stereo not given), the growth inhibition was -2.05%.
The value for `CS(=O)(=O)Nc1cccc(C(=O)NN)c1` was 14.4%; that for `O=C1c2ccccc2-c2ccc(-c3ccc4c5c(cccc35)C(=O)c3ccccc3-4)c3cccc1c23` was -34.2%; that for `CCCCCCCCCCCCCC(=O)Oc1ccc([N+](=O)[O-])cc1` was 14.4%.
For the compound `S=C=Nc1ccc(CSc2nc3ccccc3[nH]2)cc1`, the growth inhibition is -11.2%.
Turning to `CCCCCCC(=O)/C=C/c1ccc(Cl)cc1`, the growth inhibition is -15.6%.
In the case of `Cc1n(C)nn[n+]1C` it was -16.5%; in that of `CC(=O)OC1CCC2(C)C(CCC3C2CC(OC(C)=O)C2(C)C(C(C)CCC(c4ccccc4)c4ccccc4)CCC32)C1` (stereo not given), -1.55%.
In the case of `CCOC(=O)C(C#N)=C1CC(C)OC(C)C1` (stereo not given) it was 4.15%.
In the case of `CCCCCCCCCCCCCCCCCC(=O)c1ccc(OC)c(OC)c1`, the growth inhibition was -1.25%.
In the case of `O=C1NC(c2ccccc2)C1N(Cc1ccccc1)Cc1ccccc1` (stereo not given) it was 9.8%.
In the case of `CCOC(=O)C(CC)(C(=O)OCC)C(C)CC` (stereo not given), the growth inhibition is -1.25%.
In the case of `CC1(C(N)=O)CCC1` it was -20.9%.
Consider `CCSC(SCC)C(NC(C)=O)C(O)C(O)COC(=O)c1ccccc1` (stereo not given), for which the growth inhibition was 25.2%.
With `O=C(O)C1Cc2c([nH]c3ccccc23)C(c2ccccc2)N1` (stereo not given), the growth inhibition is 14.4%.
Consider `O=C(Nc1ccccc1)C1CC2C=CC1C2` (stereo not given), for which the growth inhibition is 1.55%.
As to `CCOC(=O)c1nc2c(n(O)c1=N)CCC/C2=N\O`, the growth inhibition is 5.45%.
For `NC(=O)ON=C1CCN(Cc2ccccc2)CC1`, the growth inhibition is 21.4%.
`O=C(O)C(O)C(O)C(O)C(O)C(O)CO.[NH-]C1CCCCC1[NH-].[Pt+2]` (stereo not given): the growth inhibition was -49.5%.
The value for `CC1(C)CCCCC1=O` was -14.3%.
In the case of `O=S(=O)(c1ccc(NC(=S)N2CCOCC2)cc1)N1CCCCC1` it was 8.65%; in that of `CCOP(=O)(OCC)C(C)(CC)NC1=NC(C(F)(F)F)(C(F)(F)F)NC(=O)N1` (stereo not given), -0.15%; in that of `COc1ccc(NC(=O)CC(=O)n2nc(C)c(N=Nc3ccccc3C(=O)O)c2C)cc1`, 15.3%.
Turning to `CC1(C#N)CCCC(c2ccccc2)(c2ccccc2)C1=O` (stereo not given), the growth inhibition was 34.5%.
Take `CC(=O)c1nc(C#N)c(N)o1`: the growth inhibition was -23.4%.
Take `COC(=O)C(CO)NC(=O)C(CC(C)C)NC(=O)C(CC(C)C)NC(=O)OCc1ccccc1` (stereo not given): the growth inhibition is 13.2%.
